Drawing on PubChem BioAssay, this text covers z-score and composite z-score for twelve molecules.

The source made the active and inactive calls. Unless noted, the rule behind the calls is not given here.

The nature of assay [1]: resazurin metabolic signal in HepG2 cells – cell-based, resazurin fluorescence, 24 h, PK04 Diversity Set, profiling panel (AID 1172). Note: test concentration not given here. The note with it: HepG2 viability, higher = more signal. (In general: Alamar Blue is a resazurin reagent that responds to reducing activity.)
The nature of assay [2]: budding yeast growth changes without added modifier – OD600, strain BY4716, 24 h, basal condition, primary screen (AID 1173). The settings on record: S. cerevisiae BY4716 growth, OD600, 24 h; higher = more signal, called active from +8 up or from −8 down.
A short description of assay [3]: viability profiling in MM1S myeloma cells – cell-based, resazurin fluorescence, basal, 24 h, PK04 Diversity Set, profiling panel (AID 1174).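 Note: MM1S multiple myeloma cell line; test concentration not given here.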 The note with it: higher = more signal, called active from +8 up or from −8 down.
Assay [4] addresses Dihydroorotate dehydrogenase (quinone), mitochondrial (Plasmodium falciparum (isolate 3D7)) (UniProt Q08210). The assay is described as follows: inhibition of P. falciparum DHODH – biochemical, C-terminal His tag, absorbance 600 nm, primary screen (AID 1175).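 Note: recombinant parasite enzyme with a five histidine tag at its C terminus; test concentration not given here.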 The note with it: PfDHODH enzyme, DCIP absorbance 600 nm; higher = more signal, called active from +8 up or from −8 down.

Assay [5] in a line: inhibition of PAO1 biofilm formation – strain PAO1, LB-PBS medium, absorbance 600 nm, primary screen (AID 1176). Note: test concentration not given here. The note with it: P. aeruginosa PAO1 growth/biofilm, A600, 12 h; higher = more signal.
The nature of assay [6]: growth modulation of vineyard yeast isolate – strain RM11-1a, OD600, basal, 24 h, primary screen (AID 1177).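 Note: cultures grown under basal conditions with no added stressor; test concentration not given here.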 The settings on record: S. cerevisiae RM11-1a growth, OD600, 24 h; higher = more signal, called active from +8 up or from −8 down.
Assay [7] is described as follows: growth of efflux-deficient E. coli DRC39 – strain DRC39, OD650, 24 h, E. coli filamentation inducers, primary screen (AID 1178).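 Note: growth measured as culture turbidity by optical density at 650 nm; test concentration not given here.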 The note with it: E. coli DRC39 acrAB, higher = more signal, called active from +8 up or from −8 down.
Assay [8] in a line: growth of efflux-deficient E. coli DRC39 – strain DRC39, OD650, 48 h, E. coli filamentation inducers, primary screen (AID 1179).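 Note: screen aims at cell division blockers that make cells filament.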 The settings on record: E. coli DRC39 delta-acrAB growth, higher = more signal, called active from +8 up or from −8 down.
Assay [9] is described as follows: viability profiling in RPMI8226 myeloma cells – cell-based, resazurin fluorescence, basal, 24 h, PK04 Diversity Set, profiling panel (AID 1180).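 Note: RPMI8826 multiple myeloma cell line at 5000 cells per well; test concentration not given here.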 The note with it: higher = more signal.
Assay [10] deals with E3 ubiquitin-protein ligase XIAP (Homo sapiens) (UniProt P98170). As to the kind of experiment: small molecules binding XIAP protein – biophysical, small-molecule microarray, fluorescence 635 nm, primary screen (AID 1181).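 Note: score merges 667 nm emission and signal to noise over triplicate slides.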 The note with it: higher = more signal.
Chain of E3 ubiquitin-protein ligase XIAP (Homo sapiens) (P98170 whole entry, looked up): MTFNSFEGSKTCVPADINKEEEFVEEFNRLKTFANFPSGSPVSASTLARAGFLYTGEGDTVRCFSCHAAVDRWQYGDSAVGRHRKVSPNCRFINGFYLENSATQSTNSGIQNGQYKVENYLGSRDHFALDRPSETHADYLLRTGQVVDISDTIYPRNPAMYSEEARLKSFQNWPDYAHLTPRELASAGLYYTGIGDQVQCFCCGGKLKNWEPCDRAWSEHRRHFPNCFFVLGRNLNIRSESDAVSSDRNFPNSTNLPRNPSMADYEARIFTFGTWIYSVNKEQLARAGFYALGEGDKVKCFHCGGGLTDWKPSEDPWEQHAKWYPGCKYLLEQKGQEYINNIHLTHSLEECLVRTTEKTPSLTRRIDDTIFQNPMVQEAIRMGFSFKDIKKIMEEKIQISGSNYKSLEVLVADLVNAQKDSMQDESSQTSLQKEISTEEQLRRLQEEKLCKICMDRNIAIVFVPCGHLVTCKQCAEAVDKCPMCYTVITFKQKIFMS

Chain of Dihydroorotate dehydrogenase (quinone), mitochondrial (Plasmodium falciparum (isolate 3D7)) (Q08210 whole entry, looked up): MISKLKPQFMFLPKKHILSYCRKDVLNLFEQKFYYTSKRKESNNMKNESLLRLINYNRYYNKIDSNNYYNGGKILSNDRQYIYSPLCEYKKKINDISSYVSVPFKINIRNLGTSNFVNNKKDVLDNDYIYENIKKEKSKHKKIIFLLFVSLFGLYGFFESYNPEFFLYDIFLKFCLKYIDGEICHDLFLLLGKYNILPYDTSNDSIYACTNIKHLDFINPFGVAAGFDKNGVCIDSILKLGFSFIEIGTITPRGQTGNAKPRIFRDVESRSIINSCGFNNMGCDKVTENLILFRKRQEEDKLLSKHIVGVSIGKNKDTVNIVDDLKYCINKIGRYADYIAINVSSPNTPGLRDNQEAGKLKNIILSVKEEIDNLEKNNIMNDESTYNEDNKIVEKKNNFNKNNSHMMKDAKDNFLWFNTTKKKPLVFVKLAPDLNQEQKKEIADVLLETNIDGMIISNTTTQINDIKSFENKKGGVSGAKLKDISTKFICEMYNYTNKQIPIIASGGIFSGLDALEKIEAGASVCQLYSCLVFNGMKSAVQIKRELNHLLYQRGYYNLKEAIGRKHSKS

`NC(=O)NCC#Cc1ccc2c(c1)[C@]1(C(=O)N2)[C@H](c2ccc(OCCO)cc2)N2[C@H](c3ccccc3)[C@H](c3ccccc3)OC(=O)[C@H]2[C@@H]1C(=O)N1CCCCCCC1`: the z-score in [1] was 0.314; in assay [2] it was 1.64 (inactive); in [3], -0.476 (inactive); in assay [5], 2.03 (inactive); in [6], 2.58 (inactive); in assay [7] it was -0.172 (inactive). Further, the values for the z-score in assay [8] and in assay [9] were -1.96 (inactive) and -0.507, respectively. Moreover, the composite z-score in assay [4] is 0.769 (inactive); in assay [10] it was 0.531.

Turning to `COCCCNC(=O)[C@@H]1c2ccccc2C(=O)N(c2ccc(C)cn2)[C@H]1c1ccc(CO)cc1`, the z-score in assay [1] is -1.23; in assay [2], 0.357 (inactive); in assay [3] it was 0.507 (inactive); in assay [5], 0.242 (inactive); in assay [6] it was 0.169 (inactive); in assay [7], -0.541 (inactive). Besides, the z-score in [8] is -0.856 (inactive); in [9], 0.162. Also, the composite z-score in assay [4] was 0.293 (inactive); in [10] it was -0.195.

Turning to `CCCNC(=O)[C@@]1(Sc2ccc(C)cc2)CC(=O)N(Cc2ccccc2)[C@@H]1c1ccc(CO)cc1I`, the z-score in assay [1] is -0.38; in [2], -2.59 (inactive); in assay [3], -3.26 (inactive); in assay [5], 1.14 (inactive); in assay [6] it was -0.598 (inactive); in assay [7], 0.214 (inactive). Further, the z-score was 0.0547 (inactive) in assay [8] and -2.81 in [9]. Besides, the composite z-score was -11.5 (active) in assay [4] and 0.0471 in assay [10].

`NC(=O)NCC#Cc1ccc2c(c1)[C@]1(C(=O)N2)[C@H](c2ccc(OCCO)cc2)N2[C@H](c3ccccc3)[C@H](c3ccccc3)OC(=O)[C@H]2[C@@H]1C(=O)N1CCN(c2ncccn2)CC1`: the z-score in assay [1] is 0.21; in [2], 1.04 (inactive); in assay [3], 0.963 (inactive); in [5], 2.71 (inactive); in assay [6] it was 2.58 (inactive); in assay [7] it was 0.665 (inactive). Also, the z-score was 0.773 (inactive) in assay [8] and 1.79 in assay [9]. Besides, the composite z-score in assay [4] was -0.858 (inactive); in [10] it was -0.149.

As for `COC(=O)C(CC#Cc1ccc2c(c1)[C@]1(C(=O)N2)[C@H](c2ccc(O)cc2)N2[C@H](c3ccccc3)[C@H](c3ccccc3)OC(=O)[C@H]2[C@@H]1C(=O)O)C(=O)OC`, the z-score was 0.464 in assay [1]; 0.338 (inactive) in [2]; -0.134 (inactive) in [3]; 0.875 (inactive) in assay [5]; -0.316 (inactive) in [6]; -0.0388 (inactive) in assay [7]. Moreover, the values for the z-score in assay [8] and in assay [9] were -0.286 (inactive) and -0.0316, respectively. Further, the figures for the composite z-score in assay [4] and in assay [10] were -1.59 (inactive) and -0.374, respectively.

Turning to `COC(=O)[C@@]1(Cc2ccccc2)[C@H]2c3cc(C(=O)N4CCCC4)n(Cc4ccccc4)c3C[C@H]2CN1C(=O)c1ccccc1`, the z-score in assay [1] is -2.54; in assay [2], 0.717 (inactive); in assay [3] it was -1.12 (inactive); in assay [5] it was 0.895 (inactive); in assay [6], 0.235 (inactive); in assay [7], -0.78 (inactive). In addition, the values for the z-score in assay [8] and in [9] were -0.591 (inactive) and -3.29, respectively. The composite z-score in [4] was -0.237 (inactive); in assay [10], 0.421.

Regarding `COCC1=C([C@H](O)CCc2ccccc2)[C@H](CO)[C@@H]2C(=O)N(C)C(=O)[C@@H]2C1`, the z-score in assay [1] was -0.548; in [2] it was -1.66 (inactive); in assay [3], 0.244 (inactive); in [5], 0.908 (inactive); in [6], 0.1 (inactive); in [7], 2.16 (inactive). Further, the z-score was 1.65 (inactive) in assay [8] and 0.544 in assay [9]. The figures for the composite z-score in assay [4] and in assay [10] were -0.0291 (inactive) and -0.353, respectively.

In the case of `COC(=O)C(CC#Cc1ccc2c(c1)[C@]1(C(=O)N2)[C@H](C(=O)N2CCc3cc(OC)c(OC)cc3C2)[C@H]2C(=O)O[C@H](c3ccccc3)[C@H](c3ccccc3)N2[C@@H]1c1ccc(O)cc1)C(=O)OC`, the z-score is -0.555 in assay [1]; 1.8 (inactive) in [2]; 1.26 (inactive) in assay [3]; 3.04 (inactive) in [5]; 3.33 (inactive) in assay [6]; 0.414 (inactive) in assay [7]. For the same molecule, the z-score in assay [8] was 0.356 (inactive); in assay [9] it was -0.14. In addition, the results for the composite z-score in [4] and in assay [10] were -22.8 (active) and -0.167, respectively.

Regarding `COc1ccc([Si](C)(C)[C@@H]2[C@@H](CC(=O)N(CCO)Cc3ccccc3)O[C@]3(C(=O)N(Cc4ccc(N5CCOC5=O)cc4)c4ccccc43)[C@H]2C)cc1`, the z-score in assay [1] was -1.12; in assay [2], 0.613 (inactive); in assay [3], -1.85 (inactive); in assay [5] it was 1.77 (inactive); in assay [6], 0.953 (inactive); in [7] it was 1.16 (inactive). The z-score in [8] was 0.307 (inactive); in [9], -2.31. Also, the composite z-score in assay [4] was -0.0014 (inactive); in [10], -0.0333.

As to `O=C1N(CCS(=O)(=O)c2ccccc2)c2ccccc2[C@H]2OC(c3ccc(OCCCO)cc3)=N[C@@]12CCS(=O)(=O)c1ccccc1`, the z-score in assay [1] is 0.248; in assay [2], 2.94 (inactive); in assay [3], 0.685 (inactive); in assay [5], 0.591 (inactive); in [6], 3.96 (inactive); in [7] it was 2.37 (inactive). The z-score in assay [8] is 1.04 (inactive); in assay [9] it was 0.488. The composite z-score in [4] was 0.761 (inactive); in [10], 0.0197.

Consider `CCCCC(=C=CC[C@H](O)c1cccc(OCCO)c1)C[C@H](O)COCc1ccccc1`, for which the z-score in assay [1] was 1.38; in [2], -0.919 (inactive); in assay [3], 0.202 (inactive); in assay [5], 0.342 (inactive); in [6] it was 0.178 (inactive); in [7], 0.525 (inactive). Also, the values for the z-score in assay [8] and in assay [9] were 0.122 (inactive) and 0.774, respectively. Further, the composite z-score in [4] was -1.06 (inactive); in assay [10] it was -0.165.

As to `C=C(COC)/C(=C/C[C@@H](OC(=O)c1ccncc1)c1cccc(OCCO)c1)c1cc(C(=O)OC)ccc1OC`, the z-score in [1] is -0.114; in assay [2] it was -18.2 (active); in [3], -0.477 (inactive); in [5], 0.236 (inactive); in assay [6], -22.1 (active); in assay [7], 0.802 (inactive). For the same molecule, the z-score in assay [8] was 0.488 (inactive); in assay [9] it was 0.0987. Besides, the values for the composite z-score in assay [4] and in [10] were -7.37 (inactive) and 0.201, respectively.
